Measurements as given in PubChem BioAssay (EPA / NIEHS).
Activity calls are given as the source filed them. Rule for the calls: active = hit-call score of the fitted dose curve at least 0.9, where 1 is the maximum; inactive = score below 0.9.

Columns and labels:
Conditions in all cases: mRNA level, 48 h; actives raise or lower the signal
[1] = read-out: Potassium channel subfamily K member 1 (KCNK1), KCNK1 (gene 3775); test: LTEA_HepaRG_KCNK1: Life Technologies and Expression Analysis (LTEA) Assay for Potassium channel subfamily K member 1 (KCNK1) using HepaRG (AID 2283511)
How it was run: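 Differentiated HepaRG cells, 48 h exposure in serum-free induction medium with 0.5% DMSO; 8 concentrations, half-log from 100 uM, duplicate. KCNK1 mRNA by qRT-PCR, normalized to ACTB, GAPDH, POLR2A; bidirectional fit vs DMSO.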

[2] = read-out: Keratin 19 (KRT19), KRT19 (gene 3880); test: LTEA_HepaRG_KRT19: Life Technologies and Expression Analysis (LTEA) Assay for Keratin 19 (KRT19) using HepaRG (AID 2283512)
How it was run: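 KRT19 transcript levels, measured by Fluidigm qRT-PCR against three housekeeping genes, are fitted for gain or loss of signal relative to DMSO. Human HepaRG cells receive test chemicals (top 100 uM, half-log steps, 0.5% DMSO) for 48 hours.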

[3] = read-out: Lipase C (LIPC), LIPC (gene 3990); test: LTEA_HepaRG_LIPC: Life Technologies and Expression Analysis (LTEA) Assay for Lipase C (LIPC) using HepaRG (AID 2283514)
How it was run: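 HepaRG cells, 48 h after plating, treated in duplicate for 48 h in serum-free induction medium over 8 half-log concentrations from 100 uM, 0.5% DMSO. LIPC mRNA by TaqMan qRT-PCR normalized to ACTB/GAPDH/POLR2A; bidirectional fit versus DMSO.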

[4] = read-out: Lipoprotein lipase (LPL), LPL (gene 4023); test: LTEA_HepaRG_LPL: Life Technologies and Expression Analysis (LTEA) Assay for Lipoprotein lipase (LPL) using HepaRG (AID 2283515)
How it was run: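 Differentiated HepaRG cells, plated 48 h, then exposed 48 h in serum-free induction medium to 8 concentrations (top 100 uM, half-log steps) in 0.5% DMSO, duplicate. LPL mRNA measured by qRT-PCR, normalized to ACTB, GAPDH and POLR2A.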

[5] = read-out: MicroRNA 122 (MIR122), gene 406906; test: LTEA_HepaRG_MIR122: Life Technologies and Expression Analysis (LTEA) Assay for MicroRNA 122 (MIR122) using HepaRG (AID 2283516); note: the transcript read is the microRNA miR-122
How it was run: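 Differentiated human HepaRG cells were exposed 48 h in serum-free induction medium to eight half-log concentrations (top 100 uM, 0.5% DMSO). Transcript level was measured by TaqMan qRT-PCR, normalized to ACTB, GAPDH and POLR2A, and fitted bidirectionally versus DMSO.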

[6] = read-out: matrix metalloproteinase-10 (MMP10), MMP10 (gene 4319); test: LTEA_HepaRG_MMP10: Life Technologies and Expression Analysis (LTEA) Assay for matrix metalloproteinase-10 (MMP10) using HepaRG (AID 2283517)
How it was run: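 Differentiated HepaRG cells in serum-free induction medium exposed 48 h in duplicate to 8-point half-log series up to 100 uM in 0.5% DMSO. mRNA quantified by qRT-PCR, normalised to ACTB, GAPDH, POLR2A; bidirectional fit versus DMSO.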

[7] = read-out: MYC, MYC (gene 4609); test: LTEA_HepaRG_MYC: Life Technologies and Expression Analysis (LTEA) Assay for MYC using HepaRG (AID 2283518)
How it was run: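 HepaRG, ~100,000 cells/well, collagen I; 48 h plating; serum-free induction medium; 48 h dosing, duplicate, 100 uM top, half-log, 0.5% DMSO; total RNA → qRT-PCR MYC; gain/loss fit vs DMSO.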

[8] = read-out: matrix metalloproteinase-3 (MMP3), MMP3 (gene 4314); test: LTEA_HepaRG_MMP3: Life Technologies and Expression Analysis (LTEA) Assay for matrix metalloproteinase-3 (MMP3) using HepaRG (AID 2283519)
How it was run: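 HepaRG cells (~100,000/well) in serum-free induction medium were dosed in duplicate for 48 h with an 8-point half-log series from 100 uM, 0.5% DMSO. MMP3 mRNA was quantified by Fluidigm TaqMan qRT-PCR, normalized to three housekeeping genes.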

[9] = read-out: Paternally Expressed 10 (PEG10), PEG10 (gene 23089); test: LTEA_HepaRG_PEG10: Life Technologies and Expression Analysis (LTEA) Assay for Paternally Expressed 10 (PEG10) using HepaRG (AID 2283520)
How it was run: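 Differentiated HepaRG cells, plated 48 h then switched to serum-free induction medium, were exposed in duplicate for 48 h to eight half-log concentrations topping at 100 uM in 0.5% DMSO. PEG10 mRNA was quantified by TaqMan qRT-PCR, normalised to ACTB, GAPDH and POLR2A.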

[10] = read-out: Nuclear factor NF-kappa-B p105 subunit (Homo sapiens) (UniProt P19838); test: LTEA_HepaRG_NFKB1: Life Technologies and Expression Analysis (LTEA) Assay for Nuclear Factor Kappa B Subunit 1 (NFKB1) using HepaRG (AID 2283521);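 note: TaqMan qRT-PCR transcript normalised to ACTB GAPDH and POLR2A housekeeping genes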
How it was run: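 HepaRG, 48 h exposure; 8-pt half-log series from 100 uM in 0.5% DMSO; duplicates. Readout: NFKB1 mRNA by qRT-PCR (Fluidigm arrays), housekeeping-normalized. Gain/loss fit vs DMSO baseline.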

[11] = read-out: Protein phosphatase 2A (PPP2R4), PTPA (gene 5524); test: LTEA_HepaRG_PPP2R4: Life Technologies and Expression Analysis (LTEA) Assay for Protein phosphatase 2A (PPP2R4) using HepaRG (AID 2283522)
How it was run: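 Differentiated HepaRG cells in serum-free induction medium were exposed in duplicate for 48 h to eight concentrations, top 100 uM with half-log dilutions, in 0.5% DMSO. PPP2R4 mRNA was quantified by TaqMan qRT-PCR, normalized to ACTB, GAPDH and POLR2A.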

[12] = read-out: Phosphatase and tensin (PTEN), PTEN (gene 5728); test: LTEA_HepaRG_PTEN: Life Technologies and Expression Analysis (LTEA) Assay for Phosphatase and tensin (PTEN) using HepaRG (AID 2283523)
How it was run: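 HepaRG cells, 48 h after plating, exposed in duplicate for 48 h in serum-free induction medium to 8 half-log concentrations up to 100 uM (0.5% DMSO). PTEN mRNA by qRT-PCR, normalized to ACTB, GAPDH, POLR2A; bidirectional fit versus DMSO.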

[13] = read-out: solute carrier (SLC22A1), SLC22A1 (gene 6580); test: LTEA_HepaRG_SLC22A1: Life Technologies and Expression Analysis (LTEA) Assay for solute carrier (SLC22A1) using HepaRG (AID 2283524)
How it was run: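 Differentiated human HepaRG cells in serum-free induction medium, exposed 48 h in duplicate to 8-point half-log series from 100 µM top in 0.5% DMSO. SLC22A1 mRNA by TaqMan qRT-PCR normalized to ACTB, GAPDH, POLR2A; bidirectional fit versus DMSO.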

[14] = read-out: Pyruvate Dehydrogenase Kinase 4 (PDK4), PDK4 (gene 5166); test: LTEA_HepaRG_PDK4: Life Technologies and Expression Analysis (LTEA) Assay for Pyruvate Dehydrogenase Kinase 4 (PDK4) using HepaRG (AID 2283525)
How it was run: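 HepaRG cells plated 48 h, then switched to serum-free induction medium and exposed in duplicate for 48 h to 8 half-log concentrations from 100 uM in 0.5% DMSO. PDK4 mRNA measured by qRT-PCR, normalized to ACTB, GAPDH and POLR2A; bidirectional fit versus DMSO.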

[15] = read-out: NAD(P)H dehydrogenase [quinone] 1 (NQO1), NQO1 (gene 1728); test: LTEA_HepaRG_NQO1: Life Technologies and Expression Analysis (LTEA) Assay for NAD(P)H dehydrogenase [quinone] 1 (NQO1) using HepaRG (AID 2283526)
How it was run: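 Differentiated HepaRG cells, plated 48 h and then switched to serum-free induction medium, were exposed in duplicate for 48 h to 8-point half-log concentrations up to 100 uM in 0.5% DMSO. mRNA measured by qRT-PCR, normalized to ACTB, GAPDH, POLR2A; bidirectional fit versus DMSO.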

[16] = read-out: Nuclear factor erythroid 2-related factor 2 (Homo sapiens) (UniProt Q16236); test: LTEA_HepaRG_NFE2L2: Life Technologies and Expression Analysis (LTEA) Assay for Nuclear factor erythroid 2-related factor 2 (NFE2L2) Transcription Factor using HepaRG (AID 2283527);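 note: TaqMan qRT-PCR transcript level normalised to ACTB GAPDH and POLR2A housekeeping genes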
How it was run: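 Differentiated human HepaRG cells, serum-free induction medium, exposed 48 h in duplicate to eight half-log concentrations up to 100 uM in 0.5% DMSO. NFE2L2 mRNA by Fluidigm TaqMan qRT-PCR, normalised to ACTB, GAPDH, POLR2A; bidirectional change versus DMSO.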

[17] = read-out: succinate dehydrogenase complex iron sulfur subunit B (SDHB), SDHB (gene 6390); test: LTEA_HepaRG_SDHB: Life Technologies and Expression Analysis (LTEA) Assay for succinate dehydrogenase complex iron sulfur subunit B (SDHB) using HepaRG (AID 2283528)
How it was run: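 Readout is SDHB transcript level by qRT-PCR, normalised to three housekeeping genes and fitted bidirectionally against 0.5% DMSO vehicle. Human HepaRG cells were treated for 48 h at up to 100 uM.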

[18] = read-out: solute carrier (SLCO1B1), SLCO1B1 (gene 10599); test: LTEA_HepaRG_SLCO1B1: Life Technologies and Expression Analysis (LTEA) Assay for solute carrier (SLCO1B1) using HepaRG (AID 2283530)
How it was run: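 HepaRG, serum-free induction medium, 48 h dosing, 8-pt half-log from 100 uM, 0.5% DMSO vehicle, duplicates. Readout: SLCO1B1 mRNA, qRT-PCR, ACTB/GAPDH/POLR2A normalization; up or down fit vs DMSO.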

[19] = read-out: JUN Transcription Factor, JUN (gene 3725); test: LTEA_HepaRG_JUN: Life Technologies and Expression Analysis (LTEA) Assay for JUN Transcription Factor using HepaRG (AID 2283513)
How it was run: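 Differentiated HepaRG cells were exposed to chemicals for 48 h in serum-free induction medium, 8 concentrations from 100 uM in half-log steps, 0.5% DMSO vehicle, in duplicate. JUN mRNA was quantified by TaqMan qRT-PCR, normalized to ACTB, GAPDH, POLR2A.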

[20] = read-out: Signal transducer and activator of transcription 3 (Homo sapiens) (UniProt P40763); test: LTEA_HepaRG_STAT3: Life Technologies and Expression Analysis (LTEA) Assay for Signal transducer and activator of transcription (STAT3) using HepaRG (AID 2283529)
How it was run: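 Differentiated HepaRG cells, serum-free induction medium, dosed 48 h in duplicate, 8 half-log concentrations from 100 uM in 0.5% DMSO. STAT3 mRNA by qRT-PCR, normalised to ACTB, GAPDH, POLR2A; bidirectional fit versus DMSO.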

Measured: AC50

Chain of Nuclear factor erythroid 2-related factor 2 (Homo sapiens) (Q16236 whole entry, looked up): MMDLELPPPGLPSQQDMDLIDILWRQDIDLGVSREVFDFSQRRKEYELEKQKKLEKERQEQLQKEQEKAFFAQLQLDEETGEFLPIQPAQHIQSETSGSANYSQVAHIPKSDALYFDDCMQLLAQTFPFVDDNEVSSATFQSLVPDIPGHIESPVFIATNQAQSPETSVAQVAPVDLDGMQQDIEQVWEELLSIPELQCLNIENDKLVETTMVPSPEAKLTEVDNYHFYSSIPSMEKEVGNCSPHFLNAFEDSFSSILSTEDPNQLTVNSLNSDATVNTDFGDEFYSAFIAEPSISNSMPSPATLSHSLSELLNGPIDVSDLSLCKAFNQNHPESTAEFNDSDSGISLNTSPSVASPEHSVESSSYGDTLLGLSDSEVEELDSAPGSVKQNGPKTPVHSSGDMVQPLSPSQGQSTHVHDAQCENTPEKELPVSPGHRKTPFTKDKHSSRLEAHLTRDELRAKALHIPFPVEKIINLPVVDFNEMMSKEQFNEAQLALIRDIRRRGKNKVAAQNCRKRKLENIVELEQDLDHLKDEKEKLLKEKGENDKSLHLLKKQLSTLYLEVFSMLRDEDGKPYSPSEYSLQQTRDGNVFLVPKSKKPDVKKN
Chain of Nuclear factor NF-kappa-B p105 subunit (Homo sapiens) (P19838 whole entry, looked up): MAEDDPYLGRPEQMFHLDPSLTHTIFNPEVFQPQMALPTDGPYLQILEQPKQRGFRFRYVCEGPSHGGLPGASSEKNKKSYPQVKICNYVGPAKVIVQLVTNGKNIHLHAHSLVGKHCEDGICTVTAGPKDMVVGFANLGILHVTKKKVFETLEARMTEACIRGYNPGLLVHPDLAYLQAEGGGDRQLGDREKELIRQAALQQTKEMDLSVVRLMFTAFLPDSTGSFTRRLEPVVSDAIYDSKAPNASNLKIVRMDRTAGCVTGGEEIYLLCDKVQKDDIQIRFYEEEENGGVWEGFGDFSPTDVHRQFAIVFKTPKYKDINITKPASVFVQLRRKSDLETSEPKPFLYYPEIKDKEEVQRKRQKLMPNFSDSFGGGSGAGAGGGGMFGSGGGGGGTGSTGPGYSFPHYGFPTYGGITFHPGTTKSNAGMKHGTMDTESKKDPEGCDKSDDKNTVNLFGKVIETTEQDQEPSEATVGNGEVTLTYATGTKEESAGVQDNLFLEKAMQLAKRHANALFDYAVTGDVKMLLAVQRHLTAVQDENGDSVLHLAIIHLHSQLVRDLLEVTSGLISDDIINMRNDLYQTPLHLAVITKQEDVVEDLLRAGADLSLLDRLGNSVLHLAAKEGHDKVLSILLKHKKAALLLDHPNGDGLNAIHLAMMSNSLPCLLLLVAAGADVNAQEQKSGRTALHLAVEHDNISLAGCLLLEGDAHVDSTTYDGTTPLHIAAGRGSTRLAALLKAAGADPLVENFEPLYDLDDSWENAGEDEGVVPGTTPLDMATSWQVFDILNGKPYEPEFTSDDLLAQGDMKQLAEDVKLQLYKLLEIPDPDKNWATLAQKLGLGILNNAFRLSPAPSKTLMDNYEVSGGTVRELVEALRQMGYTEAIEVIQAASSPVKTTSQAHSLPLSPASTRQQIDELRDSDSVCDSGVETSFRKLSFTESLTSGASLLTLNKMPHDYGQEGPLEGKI
Chain of Signal transducer and activator of transcription 3 (Homo sapiens) (P40763 whole entry, looked up): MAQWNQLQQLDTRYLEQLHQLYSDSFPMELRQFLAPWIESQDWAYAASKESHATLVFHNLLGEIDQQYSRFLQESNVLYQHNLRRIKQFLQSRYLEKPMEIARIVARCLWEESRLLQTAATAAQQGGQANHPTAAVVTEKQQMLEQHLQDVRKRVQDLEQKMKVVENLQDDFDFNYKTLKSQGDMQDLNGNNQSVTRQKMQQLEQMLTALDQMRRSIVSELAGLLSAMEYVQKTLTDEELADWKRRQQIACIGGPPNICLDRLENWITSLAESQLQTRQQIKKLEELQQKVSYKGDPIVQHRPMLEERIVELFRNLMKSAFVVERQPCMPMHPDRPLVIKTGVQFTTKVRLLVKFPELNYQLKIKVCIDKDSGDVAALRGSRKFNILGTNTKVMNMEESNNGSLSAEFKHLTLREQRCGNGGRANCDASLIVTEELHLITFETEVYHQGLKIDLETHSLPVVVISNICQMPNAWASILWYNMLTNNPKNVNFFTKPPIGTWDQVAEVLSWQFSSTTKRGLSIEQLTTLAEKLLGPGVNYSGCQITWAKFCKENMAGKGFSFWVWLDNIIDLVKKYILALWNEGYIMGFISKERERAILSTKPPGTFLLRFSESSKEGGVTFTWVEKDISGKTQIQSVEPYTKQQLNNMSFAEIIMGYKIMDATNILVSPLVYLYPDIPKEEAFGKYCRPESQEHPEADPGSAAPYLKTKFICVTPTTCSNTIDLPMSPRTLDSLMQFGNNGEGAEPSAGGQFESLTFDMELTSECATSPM

O=P1(N(CCCl)CCCl)NCCCO1 (stereo not given)
inactive: [1] | [2] | [3] | [4] | [5] | [6] | [7] | [8] | [9] | [10] | [11] | [12] | [13] | [14] | [15] | [16] | [17] | [18]

ClC1=C(Cl)C2(Cl)C3C(Cl)C(Cl)CC3C1(Cl)C2(Cl)Cl (stereo not given)
active: [3] 43700 nM | [7] 50000 nM | [8] 23600 nM | [9] 2310 nM
inactive: [1] | [2] | [4] | [5] | [6] | [10] | [11] | [12] | [13] | [14] | [15] | [16] | [17] | [18]

O=[N+]([O-])c1ccccc1
inactive: [1] | [2] | [3] | [4] | [5] | [6] | [7] | [8] | [9] | [10] | [11] | [12] | [13] | [14] | [15] | [16] | [17] | [18]

c1nc[nH]n1
active: [1] 116 nM | [6] 15800 nM | [7] 104 nM | [8] 89.9 nM | [15] 106 nM
inactive: [2] | [3] | [4] | [5] | [9] | [10] | [11] | [12] | [13] | [14] | [16] | [17] | [18]

CCOc1ccc(C(C)(C)COCc2cccc(Oc3ccccc3)c2)cc1
inactive: [1] | [2] | [3] | [4] | [5] | [6] | [7] | [8] | [9] | [10] | [11] | [12] | [13] | [14] | [15] | [16] | [17] | [18]

CCN(CC)c1ccccc1
inactive: [1] | [2] | [3] | [4] | [5] | [6] | [7] | [8] | [9] | [10] | [11] | [12] | [13] | [14] | [15] | [16] | [17] | [18]

CCCCCCCc1ccc(O)cc1
inactive: [1] | [2] | [3] | [4] | [5] | [6] | [7] | [8] | [9] | [10] | [11] | [12] | [13] | [14] | [15] | [16] | [17] | [18]

c1ccc(OP(Oc2ccccc2)Oc2ccccc2)cc1
inactive: [1] | [2] | [3] | [4] | [5] | [6] | [7] | [8] | [9] | [10] | [11] | [12] | [13] | [14] | [15] | [16] | [17] | [18]

COCCOCCO
inactive: [1] | [2] | [3] | [4] | [5] | [6] | [7] | [8] | [9] | [10] | [11] | [12] | [13] | [14] | [15] | [16] | [17] | [18]

Nc1cc2c3c(c1)C(c1ccccc1)=N[C@@H](NC(=O)c1cccnc1)C(=O)N3CC2
inactive: [1] | [2] | [3] | [4] | [5] | [6] | [7] | [8] | [9] | [10] | [11] | [12] | [13] | [14] | [15] | [16] | [17] | [18]

CN(C)C(=O)Cl
inactive: [1] | [2] | [19] | [3] | [4] | [5] | [6] | [7] | [8] | [9] | [10] | [11] | [12] | [13] | [14] | [15] | [16] | [17] | [20] | [18]
